Active and inactive are the calls of the source. The call rests on the fitted dose curve; in most records, active means well fitted curve in the direction sought with a large enough effect in the repeat runs; inconclusive means weak or mixed curves; inactive means flat fitted curve, though single readings scatter.

From PubChem BioAssay (Tox21) come the findings set out here.
On the % scale 0 is the no-effect control and ±100 the full control effect.

The assay is described as follows: qHTS assay to test for compound auto fluorescence at 590 nm (red) in HepG2 cells (AID 720674). The note with it: HepG2 autofluorescence, red 540/590 nm, 1 h; series mostly up to 91.3 µM; fluorescence, relative to Rose Bengal: at the top concentration. The text has this:
U.S. Tox21 Program National Center for Advancing Translational Sciences [NCATS] NIH Chemical Genomics Center [NCGC] U.S. Environmental Protection Agency [EPA] National Institutes of Environmental Health Sciences [NIEHS] National Toxicology Program [NTP] U.S. Food and Drug Administration [FDA] Tox21 Assay Overview: Compound auto fluorescence often interferes with screening of the compound library against various biological targets and signaling pathways. Some of these compounds may have fluorophoric properties. Such properties may interfere with the assay outputs resulting in false positives and/or negatives. To decrease such complications and ensure the compound activities are relevant in terms of biological response, the Tox21 10K compound library was screened for auto fluorescence. From the fluorophores used as reporter signals in our screening assays, the auto fluorescence equivalencies of compounds against three fluorophores have been evaluated: Triamterene, Fluorescein and Rose Bengal sodium for blue, green and red fluorescence, respectively. The fluorescence intensities were measured using Excitation/Emission wavelengths at 405/460nm, 485/535nm and 540/590nm for blue, green and red labels, respectively. This assay includes the red fluorescence data.
Tox21 Assay Protocol Summary: 2,000 HepG2 cells in 5 uL of culture medium (MEM containing 10% FBS) per well were dispensed into black wall/clear bottom 1536-well plates using a Multidrop Combi Dispenser (ThermoFisher Scientific, Waltham, MA). The assay plates were incubated overnight at 37 C to allow cell attachment to the well bottom, followed by the transfer of 23 nL compound or DMSO vehicle by a pintool work station (Kalypsys , San Diego, CA). After the assay plates were incubated for 1 hr at 37 C and 5% CO2, fluorescence intensities in the assay plates were measured by an Envision (PerkinElmer, Shelton, CT) plate reader using three labels for measuring blue, green and red fluorescence at […] 460, 535 and 590 nm respectively.
For orientation: In qHTS, concentration-response curves come from the screen itself.
On to `CCCCCCCCCCCCc1ccccc1`, for which the compound was classed as inactive.
Take `O=C(CC(C(=O)OC1CCCCC1)S(=O)(=O)O)OC1CCCCC1` (stereo not given): the call was inactive.
Same read-out and setting: the same measure for `CC(=O)Nc1cccc(O)c1`: “inactive”; for `CC(=O)c1ccccc1`: “inactive”.
For the compound `CCCCCCCCCCCCCCCO`, the outcome was inactive.
Regarding `CC1=CC(=O)NS(=O)(=O)O1`, the outcome was inactive.
In the case of `O=C(Oc1ccccc1)c1ccccc1`, the compound was called inactive.
With `OCc1cccnc1`, the compound was classed as inactive.
The same measure, in the same setting: the same measure for `CN(C)CCC(c1ccccc1)c1ccccn1` (stereo not given): “inactive”; for `CN(C)CCCN`: “inactive”.
On the same count and under the same terms, the result for `C=C(C)C(=O)OCCOCCOCCOC(=O)C(=C)C` reads “inactive”; that for `O=C(O)CC(C(=O)O)C(CC(=O)O)C(=O)O` (stereo not given), “inactive”.
The same measure, in the same setting: the same measure for `CCCSc1ccc2nc(NC(=O)OC)[nH]c2c1`: “inactive”; for `CCCCC(CC)COC(=O)CS` (stereo not given): “inactive”.
As to `O=C(OCCOCCOC(=O)c1ccccc1)c1ccccc1`, the call was inactive.
For the compound `Oc1cccc2ccccc12`, the compound was called inactive.
With `CCN(CC)c1ccc(C(=O)c2ccccc2C(=O)O)c(O)c1`, the compound was called inactive.
In the case of `CN(C)CCOCCN(C)C`, the compound was called inactive.
On to `CC1=CCC2CC1C2(C)C` (stereo not given), for which the compound was called inactive.
`COc1ccc2cc([C@H](C)C(=O)O)ccc2c1`: the compound was called inactive.
The same measure, in the same setting: the same measure for `CCCCC(CC)COC(=O)CCCCC(=O)OCC(CC)CCCC` (stereo not given): “inactive”; for `c1ccc(OCCOc2ccccc2)cc1`: “inactive”; for `O=[N+]([O-])c1ccc(/C=C/c2ccc([N+](=O)[O-])cc2S(=O)(=O)O)c(S(=O)(=O)O)c1`: “inactive”.
Same read-out and setting: the result for `CC(C)(C)[C@@H](O)[C@@H](Cc1ccc(Cl)cc1)n1cncn1` reads “inactive”; that for `Cc1cnc(C(=O)NCCc2ccc(S(=O)(=O)NC(=O)NC3CCCCC3)cc2)cn1`, “inactive”; that for `CC(c1cc2ccccc2s1)N(O)C(N)=O` (stereo not given), “inactive”.
For `CC(C)c1ccc(S(=O)(=O)O)cc1`, the compound was classed as inactive.
Consider `CCCCCCCCC/C=C/CC1CC(=O)OC1=O` (stereo not given), for which the call was inactive.
On the same count and under the same terms, the same measure for `COc1ccc(NC(C)=O)cc1N`: “inactive”; for `ON=C1CCCCC1`: “inactive”; for `COc1cc(Cc2cnc(N)nc2N)cc(OC)c1OC`: “inactive”.
On to `O=C(O)[C@H](O)[C@@H](O)[C@H](O)[C@H](O)CO`, for which the call was inactive.
`CCCC(C)=O`: the result was inactive.
Consider `O=C(O)c1ccc2c(c1)C(=O)OC2=O`, for which the compound was called inactive.
For `C[C@H]1C[C@H]2[C@@H]3CCC4=CC(=O)C=C[C@]4(C)[C@@]3(F)[C@@H](O)C[C@]2(C)[C@@]1(O)C(=O)CO`, the compound was called inactive.
Take `O=C(O)c1ccccc1C(c1ccc(O)cc1)c1ccc(O)cc1`: the “fluorescence, relative to Rose Bengal” value was -0.0889% (inactive).
Take `O=C(O)c1cc(C(=O)O)cc(S(=O)(=O)O)c1`: the compound was classed as inactive.
Same read-out and setting: the result for `CC(O)COCC(C)O` (stereo not given) reads “inactive”.
Still for that read-out and setting: the result for `O=C(O)c1cc(=O)c2c(OCC(O)COc3cccc4oc(C(=O)O)cc(=O)c34)cccc2o1` reads “inactive”.
Same read-out and setting: the same measure for `CC[C@H](C)C(=O)O[C@H]1C[C@@H](C)C=C2C=C[C@H](C)[C@H](CC[C@@H]3C[C@@H](O)CC(=O)O3)[C@H]21`: “inactive”.
